Test [1] can be described thus: NCI Yeast Anticancer Drug Screen. Data for the rad50 strain (AID 155).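 Note: 0% = growth of vehicle-only cultures of the same strain.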 Particulars: S. cerevisiae rad50 strain growth inhibition, stronger effect = higher value. The gist of the method: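 Relative growth inhibition (compound vs vehicle) was measured in yeast with a defined repair-gene alteration.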
Test [2] can be described thus: NCI Yeast Anticancer Drug Screen. Data for the mec2-1 strain (AID 157). Conditions: S. cerevisiae mec2-1 strain, stronger effect = higher value. Summed up:
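Compounds were applied to mec2-1 yeast cells. Their growth was then compared with that of vehicle-treated cultures to give growth inhibition.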

Test [3] is described as follows: NCI Yeast Anticancer Drug Screen. Data for the sgs1 mgt1 strain (AID 161).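 Note: 0% = growth of cultures given vehicle only.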 Conditions: S. cerevisiae sgs1 mgt1 strain, stronger effect = higher value. Summed up: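 This yeast growth screen uses a strain with defined DNA-repair lesions; compound-treated growth is compared with vehicle-treated growth.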
A short description of test [4]: NCI Yeast Anticancer Drug Screen. Data for the cln2 rad14 strain (AID 165).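 Note: 0% = growth equal to vehicle treated cultures.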 Conditions: S. cerevisiae cln2 rad14 strain, stronger effect = higher value. Summed up: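 Strain: cln2 rad14 yeast, altered in cell cycle control and DNA damage repair. Read-out: growth inhibition vs vehicle.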
A short description of test [5]: NCI Yeast Anticancer Drug Screen. Data for the bub3 strain (AID 167). Particulars: S. cerevisiae bub3 mutant strain, stronger effect = higher value. Summed up: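 Screening used yeast with an engineered genetic alteration affecting cell cycle control. Compound-exposed cultures were compared with vehicle cultures, and reduced growth was taken as inhibition.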
Test [6] in a line: NCI Yeast Anticancer Drug Screen. Data for the mlh1 rad18 strain (AID 175). Conditions: S. cerevisiae mlh1 rad18 strain growth inhibition, stronger effect = higher value. Summed up: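 A repair-deficient yeast strain is exposed to test compound, and growth is scored relative to vehicle-treated controls.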
Setting [7] is: at 5.0 µM (retest, dose inferred, filed as 0.5).
Setting [8] is: at 50.0 µM (retest, dose inferred, filed as 5.0).

Molecules are shown by their SMILES. Values joined by “and” are separate entries in the source; they are usually repeats but may differ in a detail not shown here. Equal entries are not always repeated. This is part of a sample that, as a whole, favours compounds with a hit. Of some 79,000 tested, about 15% had one in any assay. A structure can be active in one record and inactive in another. Active and inactive are the calls of the source. Cut-off read from the data, not from the text of the source: active = growth inhibition above about 70%; inactive = the rest.

Consider `CC(=O)OC1OC(CI)C(OC(C)=O)C(OC(C)=O)C1OC(C)=O` (stereo unspecified), for which the growth inhibition in test [1] (setting [7]) is 1% (inactive); in test [1] (setting [8]), 38% (inactive); in test [1] (at 50.0 µM) it was 16.1% (inactive) and 5.95% (inactive); in test [2] (setting [7]), -1% (inactive); in test [2] (setting [8]), 21% (inactive); in test [2] (at 50.0 µM) it was 17% (inactive) and 12.6% (inactive). Moreover, the growth inhibition in test [3] (setting [7]) was -3% (inactive); in test [3] (setting [8]), 19% (inactive); in test [3] (at 50.0 µM) it was 4.55% (inactive) and -11.6% (inactive); in test [4] (setting [7]), 2% (inactive); in test [4] (setting [8]), 49% (inactive); in test [4] (at 50.0 µM) it was 17.1% (inactive) and 5.75% (inactive). For the same compound, the growth inhibition in test [5] (setting [7]) was -5% (inactive); in test [5] (setting [8]) it was 69% (inactive); in test [5] (at 50.0 µM) it was 19.8% (inactive) and 94% (active); in test [6] (setting [7]), -1% (inactive); in test [6] (setting [8]), 25% (inactive); in test [6] (at 50.0 µM), 24.4% (inactive) and 9.3% (inactive).
As for `O=C(CNCc1ccccc1)Oc1c(Cl)c(Cl)c(Cl)c(Cl)c1Cl`, the growth inhibition in test [1] (setting [7]) is 3% (inactive); in test [1] (setting [8]) it was 32% (inactive); in test [1] (at 50.0 µM), 72.5% (active); in test [2] (setting [7]), 22% (inactive); in test [2] (setting [8]), 43% (inactive); in test [2] (at 50.0 µM), 62.5% (inactive). The growth inhibition in test [3] (setting [7]) was -13% (inactive); in test [3] (setting [8]), 55% (inactive); in test [3] (at 50.0 µM), 85.2% (active); in test [4] (setting [7]), -5% (inactive); in test [4] (setting [8]) it was 11% (inactive); in test [4] (at 50.0 µM) it was 51.4% (inactive). The growth inhibition in test [5] (setting [7]) is -4% (inactive); in test [5] (setting [8]), 31% (inactive); in test [5] (at 50.0 µM), 20% (inactive); in test [6] (setting [7]), 29% (inactive); in test [6] (setting [8]), 73% (active); in test [6] (at 50.0 µM), 64.7% (inactive).
Regarding `Cn1c(N)nc(=O)c2[nH]cnc21`, the growth inhibition in test [1] (setting [7]) is -1% (inactive); in test [1] (setting [8]), -1% (inactive); in test [1] (at 50.0 µM) it was -4.3% (inactive); in test [2] (setting [7]) it was -1% (inactive); in test [2] (setting [8]), -2% (inactive); in test [2] (at 50.0 µM) it was 11.8% (inactive). Also, the growth inhibition is -3% (inactive) in test [3] (setting [7]); -4% (inactive) in test [3] (setting [8]); 6.9% (inactive) in test [3] (at 50.0 µM); 2% (inactive) in test [4] (setting [7]); -3% (inactive) in test [4] (setting [8]); 86.8% (active) in test [4] (at 50.0 µM). The growth inhibition in test [5] (setting [7]) is 1% (inactive); in test [5] (setting [8]) it was -3% (inactive); in test [5] (at 50.0 µM), -9.25% (inactive); in test [6] (setting [7]), -3% (inactive); in test [6] (setting [8]), 0% (inactive); in test [6] (at 50.0 µM), -17.2% (inactive).
Take `O=C1c2ccccc2C(=O)N1CC[P+](c1ccccc1)(c1ccccc1)c1ccccc1`: the growth inhibition in test [1] (setting [7]) was 48% (inactive); in test [1] (setting [8]), 79% (active); in test [1] (at 50.0 µM), 70.5% (active) and 58.6% (inactive); in test [2] (setting [7]), 36% (inactive); in test [2] (setting [8]) it was 87% (active); in test [2] (at 50.0 µM), 58.5% (inactive) and 46.8% (inactive). Also, the growth inhibition is 20% (inactive) in test [3] (setting [7]); 69% (inactive) in test [3] (setting [8]); 63.5% (inactive) and 62.5% (inactive) in test [3] (at 50.0 µM); -5% (inactive) in test [4] (setting [7]); 47% (inactive) in test [4] (setting [8]); 20.8% (inactive) and 40% (inactive) in test [4] (at 50.0 µM). The growth inhibition in test [5] (setting [7]) was 30% (inactive); in test [5] (setting [8]) it was 79% (active); in test [5] (at 50.0 µM), 57.9% (inactive) and 43.3% (inactive); in test [6] (setting [7]), 43% (inactive); in test [6] (setting [8]), 85% (active); in test [6] (at 50.0 µM) it was 63.1% (inactive) and 54.9% (inactive).
As for `Nc1c2ccccc2nc2ccccc12`, the growth inhibition in test [1] (setting [7]) was 51% (inactive) and 41% (inactive); in test [1] (setting [8]), 92% (active) and 90% (active); in test [1] (at 50.0 µM), 94.5% (active) and 92.5% (active); in test [2] (setting [7]), 18% (inactive) and 19% (inactive); in test [2] (setting [8]), 66% (inactive) and 70% (active); in test [2] (at 50.0 µM), 60.8% (inactive) and 60.3% (inactive). Besides, the growth inhibition is 20% (inactive) and 18% (inactive) in test [3] (setting [7]); 73% (active) and 68% (inactive) in test [3] (setting [8]); 75.8% (active) and 74% (active) in test [3] (at 50.0 µM); 25% (inactive) in test [4] (setting [7]); 51% (inactive) and 65% (inactive) in test [4] (setting [8]); 54.5% (inactive) and 79% (active) in test [4] (at 50.0 µM). Also, the growth inhibition in test [5] (setting [7]) was 5% (inactive) and -1% (inactive); in test [5] (setting [8]) it was 79% (active) and 73% (active); in test [5] (at 50.0 µM) it was 63.6% (inactive) and 75.5% (active); in test [6] (setting [7]), 21% (inactive) and 25% (inactive); in test [6] (setting [8]), 86% (active); in test [6] (at 50.0 µM), 90.6% (active) and 88.5% (active).
Regarding `CC1C[C@]2(C)C(=O)Nc3ccccc3[C@@H]2Nc2ccccc21` (stereo partly specified), the growth inhibition in test [1] (setting [7]) was 6% (inactive); in test [1] (setting [8]) it was 36% (inactive); in test [1] (at 50.0 µM), 91.1% (active); in test [2] (setting [7]), 10% (inactive); in test [2] (setting [8]) it was 30% (inactive); in test [2] (at 50.0 µM), 93.8% (active). The growth inhibition is 22% (inactive) in test [3] (setting [7]); 14% (inactive) in test [3] (setting [8]); 93.2% (active) in test [3] (at 50.0 µM); -6% (inactive) in test [4] (setting [7]); 57% (inactive) in test [4] (setting [8]); 89.5% (active) in test [4] (at 50.0 µM). Further, the growth inhibition in test [5] (setting [7]) is 20% (inactive); in test [5] (setting [8]) it was 73% (active); in test [5] (at 50.0 µM), 91.5% (active); in test [6] (setting [7]), 16% (inactive); in test [6] (setting [8]) it was 43% (inactive); in test [6] (at 50.0 µM), 89.2% (active).
With `Oc1ccc2ccccc2c1Cc1c(O)ccc2ccccc12`, the growth inhibition in test [1] (setting [7]) is -1% (inactive); in test [1] (setting [8]), 86% (active); in test [1] (at 50.0 µM), 33% (inactive) and 99.2% (active); in test [2] (setting [7]) it was 11% (inactive); in test [2] (setting [8]), 96% (active); in test [2] (at 50.0 µM), 29.8% (inactive) and 22.7% (inactive). In addition, the growth inhibition in test [3] (setting [7]) is 7% (inactive); in test [3] (setting [8]) it was 53% (inactive); in test [3] (at 50.0 µM), 44.1% (inactive) and 99.5% (active); in test [4] (setting [7]), -25% (inactive); in test [4] (setting [8]) it was 95% (active); in test [4] (at 50.0 µM) it was 21.6% (inactive) and 97.8% (active). Moreover, the growth inhibition in test [5] (setting [7]) is -6% (inactive); in test [5] (setting [8]), 95% (active); in test [5] (at 50.0 µM), 16.2% (inactive) and 48.6% (inactive); in test [6] (setting [7]) it was -8% (inactive); in test [6] (setting [8]), 89% (active); in test [6] (at 50.0 µM), 16.4% (inactive) and 99.3% (active).
